# Measured values taken from the supplement of paper PMC4022240.
# ± gives the standard deviation.
# T1: HaloTag-ATRX ADD domain (163-292)
# T1 chain: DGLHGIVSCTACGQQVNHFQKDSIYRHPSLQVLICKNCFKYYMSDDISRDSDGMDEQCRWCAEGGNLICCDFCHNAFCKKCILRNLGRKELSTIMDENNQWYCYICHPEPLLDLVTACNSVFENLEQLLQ
# What was measured:
# Assay in all cases: peptide microarray binding signal (635 nm), min-max normalized on array (fraction of array maximum); higher = stronger binding
# Details in all cases: peptide region: H3 1-13
# [1] = target: T1, HaloTag-ATRX ADD domain (163-292)
# Procedure: (§1)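 Histone 13-mer peptides were synthesized as cellulose conjugates with a C-terminal 20-atom PEG linker and printed in triplicate on nitrocellulose. The sequence given is the unmodified backbone; PTMs (Kme1/2/3, Kac, Sph/Tph, Rme/Rme2a/Rme2s, Rcit) are listed in the label and the 'peptide modifications' condition. Slides were probed at 4 °C for 1 h with biotin-labelled (HQ)5-HaloTag reader fusions (ATRX-ADD, ING2-PHD) then streptavidin-Alexa647, or with rabbit histone antibodies then anti-rabbit Alexa647. The mean 635 nm signal of the triplicate spots was scaled 0-1 between the lowest and highest values on each array.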
# [2] = target: HaloTag-ING2 PHD (mouse Ing2 200-280)
# Procedure: as §1
# [3] = target: anti-H3K4me3 antibody ab8580
# Procedure: as §1
# [4] = target: anti-H3K9me3 antibody ab8898
# Procedure: as §1
# [5] = peptide modifications: H3K9me3, binder concentration: 1:2,000 dilution
# [6] = peptide modifications: H3K9me3, binder concentration: 1:10,000 dilution
# [7] = peptide modifications: H3R2cit H3K9me2, binder concentration: 1:2,000 dilution
# [8] = peptide modifications: H3R2cit H3K9me2, binder concentration: 1:10,000 dilution
# [9] = peptide modifications: H3R2cit H3T6ph, binder concentration: 1:2,000 dilution
# [10] = peptide modifications: H3R2cit H3T6ph, binder concentration: 1:10,000 dilution
# [11] = peptide modifications: H3R2cit H3K4me3, binder concentration: 1:2,000 dilution
# [12] = peptide modifications: H3R2cit H3K4me3, binder concentration: 1:10,000 dilution
# [13] = peptide modifications: H3R2me1 H3K9ac, binder concentration: 1:2,000 dilution
# [14] = peptide modifications: H3R2me1 H3K9ac, binder concentration: 1:10,000 dilution
# [15] = peptide modifications: H3R2me1 H3K4me1, binder concentration: 1:2,000 dilution
# [16] = peptide modifications: H3R2me1 H3K4me1, binder concentration: 1:10,000 dilution
# [17] = peptide modifications: H3R2me1, binder concentration: 1:2,000 dilution
# [18] = peptide modifications: H3R2me1, binder concentration: 1:10,000 dilution
# [19] = peptide modifications: H3R2cit, binder concentration: 1:2,000 dilution
# [20] = peptide modifications: H3R2cit, binder concentration: 1:10,000 dilution
# [21] = peptide modifications: H3K9me2 H3S10ph, binder concentration: 1:2,000 dilution
# [22] = peptide modifications: H3K9me2 H3S10ph, binder concentration: 1:10,000 dilution
# [23] = peptide modifications: H3R2me1 H3K4ac, binder concentration: 1:2,000 dilution
# [24] = peptide modifications: H3R2me1 H3K4ac, binder concentration: 1:10,000 dilution
binder,measurement,setting,value
ARTKQTARKSTGG [H3 1-13 A R T K Q T A R Kme3 S T G G],peptide microarray binding signal,"[1]; peptide modifications: H3K9me3, binder concentration: 50 nM",0.422 ± 0.025
same,peptide microarray binding signal,"[1]; peptide modifications: H3K9me3, binder concentration: 500 nM",0.417 ± 0.049
same,peptide microarray binding signal,"[2]; peptide modifications: H3K9me3, binder concentration: 10 nM",0.0205 ± 0.0055
same,peptide microarray binding signal,"[2]; peptide modifications: H3K9me3, binder concentration: 100 nM",0.0183 ± 0.0029
same,peptide microarray binding signal,[3]; [5],0.0544 ± 0.038
same,peptide microarray binding signal,[3]; [6],0.0262 ± 0.0086
same,peptide microarray binding signal,[4]; [5],0.228 ± 0.047
same,peptide microarray binding signal,[4]; [6],0.169 ± 0.11
ARTKQTARKSTGG [H3 1-13 A Rcit T K Q T A R Kme2 S T G G],peptide microarray binding signal,"[1]; peptide modifications: H3R2cit H3K9me2, binder concentration: 50 nM",0.0526 ± 0.0021
same,peptide microarray binding signal,"[1]; peptide modifications: H3R2cit H3K9me2, binder concentration: 500 nM",0.112 ± 0.0057
same,peptide microarray binding signal,"[2]; peptide modifications: H3R2cit H3K9me2, binder concentration: 10 nM",0.0306 ± 0.0059
same,peptide microarray binding signal,"[2]; peptide modifications: H3R2cit H3K9me2, binder concentration: 100 nM",0.056 ± 0.011
same,peptide microarray binding signal,[3]; [7],0.0151 ± 0.001
same,peptide microarray binding signal,[3]; [8],0.013 ± 0.0011
same,peptide microarray binding signal,[4]; [7],0.0265 ± 0.0012
same,peptide microarray binding signal,[4]; [8],0.00986 ± 0.00045
ARTKQTARKSTGG [H3 1-13 A Rcit T K Q Tph A R K S T G G],peptide microarray binding signal,"[1]; peptide modifications: H3R2cit H3T6ph, binder concentration: 50 nM",0.00621 ± 0.00039
same,peptide microarray binding signal,"[1]; peptide modifications: H3R2cit H3T6ph, binder concentration: 500 nM",0.0199 ± 0.0043
same,peptide microarray binding signal,"[2]; peptide modifications: H3R2cit H3T6ph, binder concentration: 10 nM",0.00382 ± 0.00065
same,peptide microarray binding signal,"[2]; peptide modifications: H3R2cit H3T6ph, binder concentration: 100 nM",0.0157 ± 0.0039
same,peptide microarray binding signal,[3]; [9],0.00345 ± 0.00082
same,peptide microarray binding signal,[3]; [10],0.00348 ± 0.00034
same,peptide microarray binding signal,[4]; [9],0.00166 ± 0.00026
same,peptide microarray binding signal,[4]; [10],0.00173 ± 0.00011
ARTKQTARKSTGG [H3 1-13 A Rcit T Kme3 Q T A R K S T G G],peptide microarray binding signal,"[1]; peptide modifications: H3R2cit H3K4me3, binder concentration: 50 nM",0.0156 ± 0.00085
same,peptide microarray binding signal,"[1]; peptide modifications: H3R2cit H3K4me3, binder concentration: 500 nM",0.0357 ± 0.0095
same,peptide microarray binding signal,"[2]; peptide modifications: H3R2cit H3K4me3, binder concentration: 10 nM",0.131 ± 0.042
same,peptide microarray binding signal,"[2]; peptide modifications: H3R2cit H3K4me3, binder concentration: 100 nM",0.19 ± 0.089
same,peptide microarray binding signal,[3]; [11],0.476 ± 0.19
same,peptide microarray binding signal,[3]; [12],0.28 ± 0.066
same,peptide microarray binding signal,[4]; [11],0.0852 ± 0.028
same,peptide microarray binding signal,[4]; [12],0.0601 ± 0.039
ARTKQTARKSTGG [H3 1-13 A Rme T K Q T A R Kac S T G G],peptide microarray binding signal,"[1]; peptide modifications: H3R2me1 H3K9ac, binder concentration: 50 nM",0.0167 ± 0.0025
same,peptide microarray binding signal,"[1]; peptide modifications: H3R2me1 H3K9ac, binder concentration: 500 nM",0.121 ± 0.14
same,peptide microarray binding signal,"[2]; peptide modifications: H3R2me1 H3K9ac, binder concentration: 10 nM",0.0337 ± 0.00085
same,peptide microarray binding signal,"[2]; peptide modifications: H3R2me1 H3K9ac, binder concentration: 100 nM",0.0529 ± 0.0063
same,peptide microarray binding signal,[3]; [13],0.0105 ± 0.0012
same,peptide microarray binding signal,[3]; [14],0.00999 ± 0.00055
same,peptide microarray binding signal,[4]; [13],0.085 ± 0.13
same,peptide microarray binding signal,[4]; [14],0.0364 ± 0.046
ARTKQTARKSTGG [H3 1-13 A Rme T Kme Q T A R K S T G G],peptide microarray binding signal,"[1]; peptide modifications: H3R2me1 H3K4me1, binder concentration: 50 nM",0.00746 ± 0.00026
same,peptide microarray binding signal,"[1]; peptide modifications: H3R2me1 H3K4me1, binder concentration: 500 nM",0.0155 ± 0.00095
same,peptide microarray binding signal,"[2]; peptide modifications: H3R2me1 H3K4me1, binder concentration: 10 nM",0.0585 ± 0.006
same,peptide microarray binding signal,"[2]; peptide modifications: H3R2me1 H3K4me1, binder concentration: 100 nM",0.147 ± 0.034
same,peptide microarray binding signal,[3]; [15],0.0545 ± 0.02
same,peptide microarray binding signal,[3]; [16],0.023 ± 0.0071
same,peptide microarray binding signal,[4]; [15],0.00248 ± 0.00029
same,peptide microarray binding signal,[4]; [16],0.00127 ± 1.3e-05
ARTKQTARKSTGG [H3 1-13 A Rme T K Q T A R K S T G G],peptide microarray binding signal,"[1]; peptide modifications: H3R2me1, binder concentration: 50 nM",0.0145 ± 0.00019
same,peptide microarray binding signal,"[1]; peptide modifications: H3R2me1, binder concentration: 500 nM",0.0334 ± 0.0026
same,peptide microarray binding signal,"[2]; peptide modifications: H3R2me1, binder concentration: 10 nM",0.0175 ± 0.0043
same,peptide microarray binding signal,"[2]; peptide modifications: H3R2me1, binder concentration: 100 nM",0.0456 ± 0.0031
same,peptide microarray binding signal,[3]; [17],0.000698 ± 1.7e-05
same,peptide microarray binding signal,[3]; [18],0.000742
same,peptide microarray binding signal,[4]; [17],0.00202 ± 0.0002
same,peptide microarray binding signal,[4]; [18],0.000461
ARTKQTARKSTGG [H3 1-13 A Rcit T K Q T A R K S T G G],peptide microarray binding signal,"[1]; peptide modifications: H3R2cit, binder concentration: 50 nM",0.00937 ± 0.00037
same,peptide microarray binding signal,"[1]; peptide modifications: H3R2cit, binder concentration: 500 nM",0.0298 ± 0.0055
same,peptide microarray binding signal,"[2]; peptide modifications: H3R2cit, binder concentration: 10 nM",0.012 ± 0.0023
same,peptide microarray binding signal,"[2]; peptide modifications: H3R2cit, binder concentration: 100 nM",0.0101 ± 0.001
same,peptide microarray binding signal,[3]; [19],0.00315 ± 0.00061
same,peptide microarray binding signal,[3]; [20],0.00126 ± 0.00016
same,peptide microarray binding signal,[4]; [19],0.00101 ± 0.00014
same,peptide microarray binding signal,[4]; [20],0.000577 ± 1.6e-05
ARTKQTARKSTGG [H3 1-13 A R T K Q T A R Kme2 Sph T G G],peptide microarray binding signal,"[1]; peptide modifications: H3K9me2 H3S10ph, binder concentration: 50 nM",0.0356 ± 0.0038
same,peptide microarray binding signal,"[1]; peptide modifications: H3K9me2 H3S10ph, binder concentration: 500 nM",0.0593 ± 0.0025
same,peptide microarray binding signal,"[2]; peptide modifications: H3K9me2 H3S10ph, binder concentration: 10 nM",0.00615 ± 8.7e-05
same,peptide microarray binding signal,"[2]; peptide modifications: H3K9me2 H3S10ph, binder concentration: 100 nM",0.0145 ± 0.0016
same,peptide microarray binding signal,[3]; [21],0.00119 ± 1.7e-05
same,peptide microarray binding signal,[3]; [22],0.000456 ± 3.6e-05
same,peptide microarray binding signal,[4]; [21],0.0144 ± 0.0017
same,peptide microarray binding signal,[4]; [22],0.00375 ± 0.00021
ARTKQTARKSTGG [H3 1-13 A Rme T Kac Q T A R K S T G G],peptide microarray binding signal,"[1]; peptide modifications: H3R2me1 H3K4ac, binder concentration: 50 nM",0.00636 ± 0.00044
same,peptide microarray binding signal,"[1]; peptide modifications: H3R2me1 H3K4ac, binder concentration: 500 nM",0.00867 ± 0.00048
same,peptide microarray binding signal,"[2]; peptide modifications: H3R2me1 H3K4ac, binder concentration: 10 nM",0.0133 ± 0.0026
same,peptide microarray binding signal,"[2]; peptide modifications: H3R2me1 H3K4ac, binder concentration: 100 nM",0.0738 ± 0.0056
same,peptide microarray binding signal,[3]; [23],0.00115 ± 0.0001
same,peptide microarray binding signal,[3]; [24],0.001541 ± 1.5e-05
same,peptide microarray binding signal,[4]; [23],0.00402 ± 0.0014
same,peptide microarray binding signal,[4]; [24],0.0011 ± 2.2e-05
